Here are results for 13 molecules from PubChem BioAssay.

Results filed as inconclusive are left out. Active and inactive are the calls of the source.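 The calls were made as follows, unless noted: active = viability at or below 10% of carrier control in both of two separate runs; inconclusive = viability at or below 10% in only one of the two runs; inactive = the rest.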

Experiment [1] is described as follows: Her2 expression decrease, cell viability multiplex – SKBR3 breast tumor cells, AlphaScreen, ATP viability, primary screen (AID 461;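 active = Her2 level under about 52% in both replicate screens, with viability over 70% of control, limit read from the data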;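 as to Her2 level: lower value means less Her2 protein in the cells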;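 as to viability: percent of carrier control wells set as 100% viability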). As to conditions: SKBR3 Her2 protein level, 18-24 h, measured here: SKBR3 viability, ATP luminescence, at 10 µM.
The target in experiment [2] is Receptor tyrosine-protein kinase erbB-2 (Homo sapiens) (UniProt P04626). The description is as above. The following applies: 18-24 h, at 10 µM, stronger effect = lower value.
A short description of experiment [3]: reduced viability of SK-BR-3 breast cancer cells – cell-based, 24 h, human, pilot screen (AID 572).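 Also: compound exposure lasted between 18 and 24 h rather than exactly 24 h; 100% = carrier-treated control wells.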 As to conditions: SK-BR-3 viability, CellTiter-Glo luminescence, at 10 µM, stronger effect = lower value.
Experiment [4] in a line: HUVEC growth inhibition – cell-based, human, primary screen (AID 575;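 active = viability at or below 30% in both replicate assays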;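 also: 100% = median of untreated cell wells with 0.1% DMSO on each plate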). As to conditions: HUVEC proliferation, CellTiter-Glo luminescence, 72 h; at 10 µM; stronger effect = lower value.
The nature of experiment [5]: H69AR cell proliferation blockers – human, duplicate replicates, primary screen (AID 580;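 active = viability at or under a set limit in both replicates, limit being median viability minus 3 SD, cut at about 48% in these data, passing the limit was not always enough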;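 also: 100% = mean luminescence of untreated wells and 0% = no signal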). The following applies: H69AR lung tumor cells viability, ATP luminescence, 72 h; at 10 µM; stronger effect = lower value.
Experiment [6] is described as follows: yeast transport mutant growth inhibition pilot in 384-well plates, post-Golgi transport modulator project (AID 636; in the data active = inhibition above about 31%). As to conditions: absorbance 615 nm, about 18 h, stronger effect = higher value.
Experiment [7] is described as follows: growth suppression of yeast trafficking mutant, preliminary HTS, modulators of trafficking downstream of Golgi apparatus project, 1536-format plate, OD 615 nm (AID 637; in the data active = inhibition above about 30%). The following applies: yeast transport mutant growth, absorbance 615 nm, 18 h; stronger effect = higher value.
Experiment [8] is described as follows: MRP1 drug-resistance reversers in H69AR cells – cell-based, doxorubicin co-treatment, pilot screen (AID 601;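 active = viability loss from added drug above about 55%, and viability with drug at most 40%, in both replicates, limit read from the data, passing the limit was not always enough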). As to conditions: CellTiter-Glo, 72 h, at 10 µM; for differential viability (reversal): stronger effect = higher value.
Experiment [9] is described as follows: S. cerevisiae growth inhibition in permissive medium (OD615), pilot counter-assay for S. cerevisiae lifespan shortening project, permissive growth control (AID 705;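 active = growth inhibition above 25% in both replicates, a cutoff set 3 SD above the mean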). The following applies: OD615, 24 h, at 10 µM, stronger effect = higher value.
The nature of experiment [10]: S. cerevisiae growth inhibition in restrictive medium, OD615, pilot screen, restrictive growth control, yeast lifespan reduction project (AID 706;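 active = growth inhibition above a set limit, 3 SD over mean compound inhibition, in both replicates, cut at about 43% in these data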;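 also: modified DeaD lifespan yeast strain shifted to restrictive glucose medium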). The following applies: OD615, 48 h, at 10 µM, stronger effect = higher value.
Experiment [11] is described as follows: doxorubicin toxicity protection in MRP-1 cells – H69AR cells, CellTiter-Glo, duplicate, MRP-1 activator project, pilot screen (AID 807;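 active = viability increase at or above a cutoff of the median across tested compounds plus 3 SD, cut at about 8.5% in these data, passing the limit was not always enough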;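 also: compound pretreatment 18-22 h then 72 h combined with doxorubicin; 0% = doxorubicin alone and 100% = vehicle without doxorubicin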). As to conditions: H69AR viability with doxorubicin, CellTiter-Glo luminescence; at 10 µM; stronger effect = higher value.
The nature of experiment [12]: viability of HCT116 without oncogenic beta-catenin – human colon tumor cells, pilot screen (AID 823;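 active = cell viability at or below a set limit in both duplicate runs, the limit being the all-compound median minus 4 SD, cut at about 23% in these data, passing the limit was not always enough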;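 also: 0% = wells killed by 20 µM Hyamine and 100% = untreated DMSO cell wells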). The following applies: HCT116 beta-catenin knockout viability, CellTiter-Glo, 60 h; at 10 µM; stronger effect = lower value.
The nature of experiment [13]: viability of PTEN-null HCT116 cells – cell-based, HCT116 clonal line, CellTiter-Glo, pilot screen (AID 824;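 active = viability at or below 27.92% in each of two runs, the all-compound median minus 4 SD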;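 also: 0% = 20 µM Hyamine control and 100% = vehicle cell control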). The following applies: HCT116 PTEN-deleted viability, 60 h, at 10 µM, stronger effect = lower value.
A short description of experiment [14]: RAM pathway blockade in budding yeast – dse1pr::URA3 reporter, 5-FOA selection, pilot screen (AID 869;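 active = inhibition over a set limit, the all-compound mean plus 3 SD, in both replicate runs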;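 also: 0% = DMSO wells with no growth and 100% = 10 µM 1-NA-PP1 with full growth; RAM network block rescues cells from 5-FOA so hits raise OD615 growth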). As to conditions: S. cerevisiae dse1pr::URA3 5-FOA growth, OD615, 2 d; at 10 µM; stronger effect = higher value; strain carries analog-sensitive mutant Cbk1 kinase.
Where [15] appears, read: H69AR cells + 2 uM doxorubicin, measured here: viability with 2 uM doxorubicin, stronger effect = lower value.
The mark [16] stands for this setting: H69AR cells, compound alone cytotoxicity.

Sequence of Receptor tyrosine-protein kinase erbB-2 (Homo sapiens) (P04626 whole entry, looked up): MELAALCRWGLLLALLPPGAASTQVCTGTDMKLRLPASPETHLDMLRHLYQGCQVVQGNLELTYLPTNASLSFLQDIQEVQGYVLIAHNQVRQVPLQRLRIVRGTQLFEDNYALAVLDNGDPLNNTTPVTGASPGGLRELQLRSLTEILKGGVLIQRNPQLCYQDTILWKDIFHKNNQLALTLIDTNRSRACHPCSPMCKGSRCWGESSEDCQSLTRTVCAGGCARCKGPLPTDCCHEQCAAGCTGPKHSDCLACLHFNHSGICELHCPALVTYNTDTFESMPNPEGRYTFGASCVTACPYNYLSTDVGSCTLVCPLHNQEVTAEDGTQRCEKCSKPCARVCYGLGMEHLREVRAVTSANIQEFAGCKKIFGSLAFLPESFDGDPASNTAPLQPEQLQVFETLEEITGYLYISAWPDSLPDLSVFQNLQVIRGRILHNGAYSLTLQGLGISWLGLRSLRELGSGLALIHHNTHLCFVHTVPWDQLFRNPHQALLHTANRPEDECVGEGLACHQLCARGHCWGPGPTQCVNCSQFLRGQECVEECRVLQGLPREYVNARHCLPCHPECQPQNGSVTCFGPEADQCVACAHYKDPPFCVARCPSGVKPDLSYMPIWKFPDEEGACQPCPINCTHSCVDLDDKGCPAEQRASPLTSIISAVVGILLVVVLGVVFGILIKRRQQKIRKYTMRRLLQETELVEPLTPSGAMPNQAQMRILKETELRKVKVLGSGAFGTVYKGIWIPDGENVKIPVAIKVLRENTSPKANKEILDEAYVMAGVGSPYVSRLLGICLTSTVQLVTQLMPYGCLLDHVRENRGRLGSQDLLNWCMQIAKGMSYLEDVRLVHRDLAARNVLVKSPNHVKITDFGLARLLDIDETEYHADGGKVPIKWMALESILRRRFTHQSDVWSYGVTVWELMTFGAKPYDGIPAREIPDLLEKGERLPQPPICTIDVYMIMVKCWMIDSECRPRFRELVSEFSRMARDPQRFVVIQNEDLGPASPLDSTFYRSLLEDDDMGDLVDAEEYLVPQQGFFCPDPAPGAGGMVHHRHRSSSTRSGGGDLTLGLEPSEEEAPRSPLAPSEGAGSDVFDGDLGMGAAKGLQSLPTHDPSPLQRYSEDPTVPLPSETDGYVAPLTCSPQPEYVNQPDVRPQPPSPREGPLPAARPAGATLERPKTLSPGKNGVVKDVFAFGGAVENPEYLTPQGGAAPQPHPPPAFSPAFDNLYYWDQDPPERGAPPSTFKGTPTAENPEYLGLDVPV

Take `Cn1c(=N)c(S(=O)(=O)c2ccccc2)cc2c(=O)n3ccccc3nc21`: the viability in experiment [1] is 83.5%; in experiment [3] it was 83.5% (inactive); in [4] it was 83% (inactive); in experiment [5], 75% (inactive). Besides, the Her2 level in experiment [2] was 108% (inactive). Further, the inhibition in [6] is 3.87% (inactive); in experiment [7] it was 31.8% (active).
For the molecule `Cc1cccc(-n2c(=O)cc(N3CCN(c4ccc(F)cc4)CC3)[nH]c2=O)c1`, the viability is 85.5% in [1]; 85.5% (inactive) in experiment [3]; 66.5% (inactive) in experiment [4]; 71.9% (inactive) in [5]; 71.8% in [8] (setting [15]); 71.9% in experiment [8] (setting [16]). The viability in [12] was 79.3% (inactive); in experiment [13] it was 66.1% (inactive). For the same molecule, the Her2 level in [2] was 110% (inactive). In addition, the differential viability (reversal) in experiment [8] (H69AR cells + 2 uM doxorubicin) is 0.095% (inactive). Further, the inhibition was -2.13% (inactive) in [6], -2.33% (inactive) in experiment [7] and 4.09% (inactive) in [14]. The growth inhibition in experiment [9] is -12.5% (inactive); in experiment [10], -8.2% (inactive). In addition, in experiment [11], the viability increase was -5.2% (inactive).
As to `Cc1ccccc1Cn1c(=O)c2c(nc3n2CCCN3Cc2ccccc2)n(C)c1=O`, the viability was 89% in [1], 89% (inactive) in [3], 65.5% (inactive) in [4] and 78.5% (inactive) in [5]. In addition, in [2], the Her2 level was 89% (inactive). Further, the inhibition is -3.2% (inactive) in [6] and -2.26% (inactive) in experiment [7].
In the case of `Cc1ccc(-n2ncc3c(N4CCN(c5ccccc5)CC4)ncnc32)c(C)c1`, the viability is 93% in experiment [1], 93% (inactive) in [3], 57.9% (inactive) in [4] and 80.3% (inactive) in experiment [5]. In addition, in [2], the Her2 level was 79% (inactive). Also, the values for the inhibition in experiment [6] and in experiment [7] were -2.93% (inactive) and 1.94% (inactive), respectively.
With `O=C(C1CCN(c2nnc(-n3cccc3)s2)CC1)N1CCN(Cc2ccc3c(c2)OCO3)CC1`, the viability in [1] is 78.5%; in experiment [3] it was 78.5% (inactive); in [4] it was 105% (inactive); in [5], 82% (inactive); in experiment [8] (setting [15]) it was 85.6%; in experiment [8] (setting [16]), 82%. In addition, the viability was 59.1% (inactive) in experiment [12] and 64.8% (inactive) in [13]. Besides, in experiment [2], the Her2 level is 80.5% (inactive). Also, the differential viability (reversal) in experiment [8] (H69AR cells + 2 uM doxorubicin) is -3.6% (inactive). The inhibition in experiment [6] is 3.59% (inactive); in [7], 1.67% (inactive); in experiment [14], 2.78% (inactive). Moreover, the growth inhibition in [9] is 10.4% (inactive); in experiment [10], 10.1% (inactive). In addition, in experiment [11], the viability increase was -0.09% (inactive).
Turning to `Cc1[nH]c2ccccc2c1Cc1nnc(SCC(=O)NCc2ccco2)o1`, the viability in experiment [1] is 93%; in experiment [3], 93% (inactive); in experiment [4] it was 97.5% (inactive); in experiment [5] it was 93.7% (inactive); in experiment [8] (setting [15]), 85.7%; in experiment [8] (setting [16]), 93.7%. Moreover, the figures for the viability in experiment [12] and in [13] were 103% (inactive) and 95.5% (inactive), respectively. Moreover, the Her2 level in experiment [2] is 93% (inactive). Moreover, the differential viability (reversal) in [8] (H69AR cells + 2 uM doxorubicin) is 8% (inactive). The inhibition is 1.6% (inactive) in experiment [6], -2.17% (inactive) in experiment [7] and 2.85% (inactive) in experiment [14]. The growth inhibition is -12.4% (inactive) in experiment [9] and 12.7% (inactive) in experiment [10]. For the same molecule, in experiment [11], the viability increase was -3.96% (inactive).
In the case of `Cc1ccc(CCNC(=O)C2CCCN2S(=O)(=O)c2ccc3c(c2)CCC(=O)N3)cc1` (stereo not drawn), the viability is 87.5% in experiment [1]; 87.5% (inactive) in experiment [3]; 91.8% (inactive) in experiment [4]; 101% (inactive) in experiment [5]; 96.2% in experiment [8] (setting [15]); 101% in experiment [8] (setting [16]). In addition, the viability in experiment [12] is 101% (inactive); in [13], 98.8% (inactive). Also, the Her2 level in experiment [2] is 93.5% (inactive). Also, the differential viability (reversal) in experiment [8] (H69AR cells + 2 uM doxorubicin) is 4.97% (inactive). For the same molecule, the inhibition in experiment [6] was -1.33% (inactive); in experiment [7], 11.2% (inactive); in [14], 2% (inactive). The results for the growth inhibition in experiment [9] and in experiment [10] were -8.07% (inactive) and -8.79% (inactive), respectively. Besides, the viability increase in experiment [11] is 3.43% (inactive).
With `CC[C@]1(O)C[C@@H]2CN(CCc3c([nH]c4ccccc34)[C@@](C(=O)OC)(c3cc4c(cc3OC)N(C)[C@H]3[C@@](O)(C(=O)OC)[C@H](OC(C)=O)[C@]5(CC)C=CCN6CC[C@]43[C@@H]65)C2)C1`, the viability in experiment [1] is 108%; in experiment [3], 108% (inactive); in [4], 10.5% (active); in [8] (setting [15]), 55.7%; in experiment [8] (setting [16]), 17.5%. In addition, the Her2 level in experiment [2] was 78.5% (inactive). Moreover, in [8] (H69AR cells + 2 uM doxorubicin), the differential viability (reversal) was -38.2% (inactive).
`Cn1c(=O)n(Cc2ccccc2)c(=O)c2c1nc(NCC1CCCO1)n2Cc1ccccc1` (stereo not drawn): the viability in experiment [1] is 81.5%; in experiment [3], 81.5% (inactive); in experiment [4], 74.4% (inactive); in [5] it was 73.3% (inactive). In addition, in [2], the Her2 level is 103% (inactive). Moreover, the inhibition was 0.79% (inactive) in experiment [6] and -0.18% (inactive) in experiment [7].
In the case of `CCOc1ccccc1N1C(=O)c2ccc(C(=O)Nc3cccnc3)cc2C1=O`, the viability is 94.5% in experiment [1]; 94.5% (inactive) in experiment [3]; 88.2% (inactive) in [4]; 102% (inactive) in experiment [5]; 100% in experiment [8] (setting [15]); 102% in experiment [8] (setting [16]). Further, the values for the viability in experiment [12] and in experiment [13] were 107% (inactive) and 98.7% (inactive), respectively. Moreover, the Her2 level in [2] was 94% (inactive). The differential viability (reversal) in experiment [8] (H69AR cells + 2 uM doxorubicin) was 2.08% (inactive). The inhibition in experiment [6] is -1.6% (inactive); in experiment [7] it was -2.13% (inactive); in [14], 3.15% (inactive). Further, the growth inhibition in experiment [9] is -15.8% (inactive); in experiment [10] it was -21.7% (inactive). In experiment [11], the viability increase was 0.54% (inactive).
For `Cc1ccc(Cn2c(C)nc3c(c2=O)c2nc4ccccc4nc2n3Cc2ccco2)cc1`, the viability in experiment [1] was 118%; in [3], 118% (inactive); in experiment [4] it was 54.9% (inactive); in experiment [8] (setting [15]), 50.5%; in [8] (setting [16]), 49%. For the same molecule, in experiment [2], the Her2 level is 71.5% (inactive). Moreover, in experiment [8] (H69AR cells + 2 uM doxorubicin), the differential viability (reversal) was -1.46% (inactive). The inhibition was 1.32% (inactive) in experiment [6] and 1.8% (inactive) in experiment [7].
For `Cc1ccc(Cn2nnc3c(=O)[nH]c(C4CCN(S(=O)(=O)c5ccc(F)cc5)CC4)nc32)cc1`, the viability in experiment [1] is 90.5%; in experiment [3] it was 90.5% (inactive); in [4], 76.4% (inactive); in experiment [5], 86.2% (inactive). The Her2 level in experiment [2] was 106% (inactive). Besides, the inhibition in [6] was -1.73% (inactive); in experiment [7], -5.16% (inactive).
Turning to `O=C(COc1ccccc1)N1CCN(c2ncnc3c2cnn3-c2ccccc2)CC1`, the viability in [1] was 97%; in experiment [3], 97% (inactive); in [4], 58.6% (inactive); in experiment [5] it was 74.8% (inactive). Further, the Her2 level in [2] is 77% (inactive). The figures for the inhibition in [6] and in [7] were -8.77% (inactive) and -3.65% (inactive), respectively.
